Test results published in PubChem BioAssay (NCATS).
Results filed as inconclusive are left out. The source made the active and inactive calls. The call rests on the fitted dose curve; in most records, active means well fitted curve in the direction sought with a large enough effect; inconclusive means small, poorly fitted or top-dose-only effect, or another doubt; inactive means no such curve, though single readings can be large; an effect the other way counts as inactive or inconclusive.

Assays:
[1] = molecular target: Glutathione peroxidase 1 (Homo sapiens) (UniProt P07203); test: Primary qHTS Assay for Inhibitors of Recombinant Selenoprotein Glutathione Peroxidase 1 (GPX1) (AID 1845191); further: nearly all actives have a fitted effect of over 65% in size
Sequence of Glutathione peroxidase 1 (Homo sapiens) (P07203 whole entry, looked up): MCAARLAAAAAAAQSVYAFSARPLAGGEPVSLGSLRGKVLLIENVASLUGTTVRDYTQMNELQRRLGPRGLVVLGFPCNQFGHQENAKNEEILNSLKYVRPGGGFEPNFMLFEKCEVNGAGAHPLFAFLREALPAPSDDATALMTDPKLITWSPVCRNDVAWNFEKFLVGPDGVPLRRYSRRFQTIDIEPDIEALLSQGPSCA
In short: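 GPX1 10 nM, GR 100 nM, GSH 1 mM, NADPH 0.5 mM, CHP 0.5 mM (final). 30-min cpd preincubation, RT. Ex340/Em450 read t=0, t=15 min.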

[2] = molecular target: Phospholipid hydroperoxide glutathione peroxidase GPX4 (Homo sapiens) (UniProt P36969); test: Primary qHTS Assay for Inhibitors of Recombinant Selenoprotein Glutathione Peroxidase 4 (GPX4) (AID 1845192); further: nearly all actives have a fitted effect of over 65% in size
Sequence of Phospholipid hydroperoxide glutathione peroxidase GPX4 (Homo sapiens) (P36969 whole entry, looked up): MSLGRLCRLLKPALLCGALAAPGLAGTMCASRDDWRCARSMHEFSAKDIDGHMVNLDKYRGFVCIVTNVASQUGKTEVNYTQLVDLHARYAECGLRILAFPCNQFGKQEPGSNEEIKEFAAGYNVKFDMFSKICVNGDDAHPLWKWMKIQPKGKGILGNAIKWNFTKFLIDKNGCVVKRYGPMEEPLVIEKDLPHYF
In short: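 qHTS, GR-coupled: GPX4 200 nM + cpd 30 min RT → GSH 1 mM, NADPH 0.5 mM, GR 100 nM → CHP 0.5 mM start; fluor 340/450 at t0 and t15 min; no-enzyme wells as control.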

[3] = molecular target: Luciferin 4-monooxygenase (Photinus pyralis) (UniProt P08659); test: Primary firefly luciferase (FLuc) qHTS assay for identification of artifact compounds. (AID 1845220); further: nearly all actives have a fitted effect of over 60% in size
In short: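 Reaction readout was CCD-imaged luminescence, taken 5 min after adding 10 nM purified firefly enzyme to compound-treated wells holding 10 uM luciferin and ATP in pH 7.6 buffer.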

[4] = test system: Nanoluciferase (engineered Oplophorus gracilirostris luciferase); test: Primary Nanoluciferase (NLuc) qHTS assay for identification of artifact compounds. (AID 1845222);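 further: NLuc secreted into diluted conditioned medium of S16 cells; series mostly up to about 54 µM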
In short: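 Concentration-response data were obtained by luminescence after 5 min with Nano-Glo substrate at 1:100. The enzyme was diluted S16 NLuc-expressing cell medium, preincubated with compound for 15 min at RT. Curves were fitted with a 4-parameter Hill model.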

[5] = Primary redox qHTS assay for identification of artifact compounds. (AID 1845223)
In short: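 Redox-cycling detection via DTT (250 uM final) oxidation coupled to Amplex Red (25 uM)/HRP (250 mU/mL) in HBSS. 15 min preincubation plus 30 min after DTT, room temperature. Ex/Em 525/598 nm; 4-parameter Hill fit against DMSO and 10 uM DA3003.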

Measured: Potency

CC(C)c1cccc2c(-c3ccccc3)cc(-c3ccc(-c4ccc(C(=O)O)cc4)[nH]3)nc12
inactive: all assays above

C=CC1(C)C=C2C(=O)OC(=O)C3=C(CCCC3(C)C)C2(O)CC1 (stereo not given)
inactive: all assays above

CC(C)c1ccc2c(c1)C(=O)CC1[C@@](C)(C(=O)O)CCC[C@]21C (stereo not given in full)
inactive: all assays above

COc1cc(O)c2c(c1)C1=CC(O)C(O)CC1(C)OC2=O (stereo not given)
inactive: all assays above

Cc1ccc(S(=O)(=O)Nc2ccccc2N2CCCCC2)s1
inactive: all assays above

c1cc(OCCCN2CCCCC2)ccc1CN1CCCCC1
inactive: all assays above

CC(O)/C=C/C1(O)C2(C)COC1(C)CC(O)C2 (stereo not given)
inactive: all assays above

C[C@@H]1[C@H]2[C@H](O[C@@H]3O[C@H](CO)[C@@H](O)[C@H](O)[C@H]3O)OC=C(C(=O)O)[C@H]2C[C@@H]1O
inactive: all assays above

O=C(/C=C/c1ccccc1)OC[C@]12O[C@H]1[C@@H](O)[C@@H]1C=CO[C@@H](O[C@@H]3O[C@H](CO)[C@@H](O)[C@H](O)[C@H]3O)[C@@H]12
inactive: all assays above

COc1ccc2[nH]c3c(-c4cccc5ccccc45)nccc3c2c1
inactive: all assays above

COC(=O)C1=CO[C@@H](O[C@@H]2O[C@H](CO)[C@@H](O)[C@H](O)[C@H]2O)[C@H]2[C@@H]1CC(OC)O[C@@H]2C (stereo not given in full)
inactive: all assays above

C=C1C(=O)O[C@@H]2/C=C(\C)C(=O)/C=C/[C@](C)(O)C[C@@H](OC(=O)C(C)C)[C@@H]12
inactive: all assays above

Cc1cc(O)cc(O[C@@H]2O[C@H](CO)[C@@H](O)[C@H](O)[C@H]2O)c1
inactive: all assays above

NCCCNc1ccc(Nc2nccc(Nc3cc(C4CC4)[nH]n3)n2)cc1
inactive: all assays above

C=C1C(O)C[C@@H]2C(C(=O)O)=CO[C@@H](O[C@@H]3O[C@H](CO)[C@@H](O)[C@H](O)[C@H]3OC(=O)c3ccc(O)cc3)[C@H]12 (stereo not given in full)
inactive: all assays above

C/C1=C\CC[C@H](C)CCO[C@@H]2O[C@H](CO[C@@H]3OC[C@](O)(COC1=O)[C@H]3O)[C@@H](O)[C@H](O)[C@H]2O
inactive: all assays above

CC1(C)CC2C=C(C(=O)O)C3COC(=O)C(O)(CO)C23C1 (stereo not given)
inactive: all assays above

CC(=O)NC[C@H]1CN(c2ccc(N3CCN(C(=O)CO)CC3)c(F)c2)C(=O)O1
inactive: all assays above

FC(F)(F)c1cc(-c2ncn(/C=C\c3nnco3)n2)cc(C(F)(F)F)c1
inactive: all assays above

COc1ccc(-c2c(-c3cc(C(=O)O)ccn3)ncn2C)cc1
inactive: all assays above

CC/C=C\CCO[C@@H]1O[C@H](CO[C@@H]2OC[C@H](O)[C@H](O)[C@H]2O)[C@@H](O)[C@H](O)[C@H]1O
inactive: all assays above

COC1C(CO)OC(n2cnc3c(=O)[nH]cnc32)C1O (stereo not given)
inactive: all assays above

CC(C)c1nc(-c2ccc(NC(=O)Nc3cccc(C(F)(F)F)c3)c3ccccc23)c2c(N)nccn12
inactive: all assays above
